What follows are sequences tested on PPARg:RXRa 90nM:30nM, anti-RXR (NR concentration 90 nM, RXRa partner concentration 30 nM) (assay: PBM binding z-score (relative to random genomic background probes); higher = stronger binding; sequences stand for … in GC…GCGATTGACAGCGTAGAATGAAGG).
Procedure, shortened: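 Custom Agilent 4×180K protein-binding microarrays carried double-stranded probes, each with a 34-nt variable region. These regions held direct-repeat seeds, single-nucleotide variants, half-site ablations and random human genomic background sequences. Ligand-free nuclear receptor dimers were incubated on the arrays for 1 h, antibodies against each partner (one per run) detected binding, and scanned fluorescence was regression-normalized. Binding z-scores take the random background probes as reference.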

| Sequence | PBM binding z-score |
| --- | --- |
| TATACAGGGTCAAAGGGCAGAGTACGAATGTCGA | 8.56 |
| CGTCCAAGGTCAAAGGTCAGGGAAGAGATGACGG | 9.6 |
| CAAACTAGGTCACCGGAAGGTCAAAGTTCGCATG | 8.3 |
| TAGCCTAGGTTATGCGGGCCAGTATAGTGTCGGC | -0.569 |
| CCTACTGGGCCAAAAAGGCCATTGATGCCGATAA | 0.151 |
| CGAACTAGGTCAAAGGCCAGTGAAAGGCGACGTA | 10.3 |
| ATCTCTAGGTTAAAGTTCAGTGAATCCCGAGGAT | 9.27 |
| CCGACTGGGGCAAAGGTTACGATACTCAGTACGA | 11.7 |
| ACTCGGAGGACAGAGGTCAGAGCTACGCCAGTGA | 4.8 |
| CAAACTAGGTCACAGAGGTCAAAGTTCGTGCGTA | 8.5 |
| CCAGACAGGTGAAAGGTCACTCAGTCTGGTACGC | 8.99 |
| CAATCTAGGTCACAGAGGTCAAAGTCCGTGCGTA | 9.13 |
| ACTAGCAGGTCAAGGGTCACTCAAGATTAGTCCG | 10.3 |
| CATACACGGTCAGCTAGGCCAGAGTAGGGACGGC | -0.382 |
| GCTTCCGGGTCAAAGGTTATAGCATGAATAGAAT | 11.4 |
| TCAGATAGGTAAAGGTGAAAGTCGAACGATATGA | 4.3 |
| ATATGTAGGTCAGGGTCATTCAGAAAGTAGGGAA | 7.76 |
| CTAACTAGGTCACCGGAAGGTCAAAGTCCGCATG | 7.67 |
| CGTCCAAGGTCAGCAGGTGAGTGAAAGCGACGTG | 2.24 |
| TCTAGTAGGTCACGGAGGTCACACACGACGGGTA | 8.04 |

| Sequence | PBM binding z-score |
| --- | --- |
| TCATATAGGTAATAAAGGTGAAAGTCGGCATCTA | 4.65 |
| CAAAATAGGTCAAGGTCAAAGTCGGTTTGTGCCA | 7.54 |
| CGTCCAAGGTCAGCAGGTCAGAGAAAGCGACGTG | 3.69 |
| CGTCCAAGGTCAAAGGTCACTGAAGAGATGACGG | 11.1 |
| TCTAGTTGGTCACGGAGGTCACACGCGACGGGTA | 3.9 |
| TCATATAGGTTAAAGGTGAAAGTCGGTGTGGTAA | 11.5 |
| CAAACTAGGTCACGAGGTCAAAGTCCGCTTCCCG | 8.74 |
| CCTACTGGGCCAAGGTCTTTGATCAGTCAAAGCA | 0.749 |
| CGTCCAAGGTCAATGCTAGCTCAGTGAAAGCATT | 2.62 |
| CCTAGTGGGCCAAAGGTCATTGATTCCAATGCTC | 12.9 |
| CCTGCTAGGTCAAGGGTCAGCTAAAGCAGCTCGC | 9.4 |
| AGTCAAATTTCACTAGGTAACGTAAGATTCAGCT | -0.0408 |
| ACTCGGAGGGCAAAGGTCAGAGCTACGCCAGTGA | 9.51 |
| GATACAGGGTCAGCTAGAGGTCAGAGTATGGAAA | 3.52 |
| AGAATGGGGTTAAGATCAGGGAAACAGAATACAT | 3.37 |
| TCATATAGGTAATCAGGTGAAAGTCCGTAAGTTA | 4.2 |
| CGTCCAAGGTCAAGGTCACTGAAAGAGACTCGAA | 5.87 |
| CGTCCAAGCTCAGCAGGTCAGTGAAAGCGACGTG | -0.879 |
| CGAACTAGGTCAAAGGACACTGAAAGGCGACGTA | 10.8 |

— the supplement of paper PMC6555819
